Assay results: ChEMBL document CHEMBL3988442, “University of Dundee, Small-Polar-MMV Screening Library” (2021)
Among all 48,000 compounds or so, about 13,000 (27%) showed an effect of 50% or more. This is one part of the list.

test system: Wolbachia pipientis; assay: Anti-Wolbachia Cell-Based Screen; type: functional; set-up: scale not given: in the data most compounds retested in dose-response had high values; details: 5 µM

Row | Structure (SMILES) | Percent Effect
1 | O=C(O)C(F)(F)F.O=C1CO[C@@H]2CN(Cc3cccs3)C[C@H]2N1CC1CC1 | 3.643%
2 | O=S(=O)(N(Cc1ccccn1)C1CC1)N1CCCC1c1ccco1 (centres undefined) | 17.98%
3 | Cc1ccc(C(=O)N2CCN(C(=O)NC(C)Cn3ccnc3)CC2)o1 (centres undefined) | 0.8524%
4 | O=C(O)C(F)(F)F.O=C(O)C(F)(F)F.c1cncc(-c2ncnc3c2CCN(Cc2cccs2)CC3)c1 | 89.28%
5 | Cc1cnn(C2CN(CC(=O)NCCc3ccccc3)C2)c1 | -5.59%
6 | COc1cc(C(=O)NCCCc2ccccc2)on1 | -0.8212%
7 | Cc1nn(-c2ccccc2)nc1C(=O)NCC(c1ccco1)N(C)C (centres undefined) | -4.253%
8 | Cc1cc(C2CCCN(C(=O)c3ccc(OCC4CC4)nc3)C2)n[nH]1 (centres undefined) | -13.31%
9 | CN1C[C@@H]2COC[C@]2(C(=O)NCCc2cccs2)C1.O=C(O)C(F)(F)F | -4.441%
10 | O=C(CCc1cccc(F)c1F)N1CCN(Cc2ccco2)CC1 | 9.986%
11 | COc1ccc(-c2noc([C@@H]3C[C@@H](O)CN3C3CCCCC3)n2)cc1 | -13.77%
12 | Cc1nc(CN2CCCN(Cc3nc4c(F)cccc4[nH]3)CC2)no1 | 93.2%
13 | COc1ccc(C)cc1CN(Cc1nc(C)c(C)o1)C1CCN(C)C1 (centres undefined) | -12.97%
14 | COCCOC[C@]1(CNCc2ccc(OC)cc2)C[C@@H](O)[C@@H](O)C1.Cl | 6.755%
15 | NC(=O)c1ccc(OCCCN2C[C@H](C3CC3)[C@@H](N)C2)cc1 | -11.21%
16 | CC(NC(=O)COc1ccccc1I)C1CC1 (centres undefined) | 10.59%
17 | COCc1cc(N(C)Cc2cc(C(C)(C)C)n[nH]2)ncn1 | -4.66%
18 | CC(C)c1n[nH]c(C(=O)Nc2ccnn2C(C)C)c1Br | -14.02%
19 | OCCOc1ccc(NCc2cccc3[nH]ccc23)cn1 | 0.765%
20 | CCc1nnc(CNC(=O)CCCN2CCCCC2)s1 | -1.719%
21 | CN1C(=O)[C@H]2CC[C@@H]1CN(c1ncnc3ccsc13)C2 | 78.97%
22 | Fc1ccc(-n2cccn2)c(CN2CCCCC2CCn2ccnc2)c1 (centres undefined) | 6.266%
23 | COCCOCC(=O)NC(C#N)c1cc(Cl)cc(Cl)c1 (centres undefined) | -3.504%
24 | O=C(O)C(F)(F)F.O=C(O)C(F)(F)F.c1ccc(CN2CCc3ncnc(C4CC4)c3CC2)nc1 | -2.713%
25 | CCn1cc(-c2nn3c(C(C)C)nnc3s2)c(C)n1 | 106.3%
26 | C[C@]1(O)CCN(Cc2nccs2)C[C@@H]1Oc1cccc(F)c1 | 121.8%
27 | O=C(O)C(F)(F)F.O=S1(=O)NCC2(CCN(c3ncccn3)CC2)COc2ccccc21 | 7.267%
28 | O=C(C1CC1)N1CCN(c2ccc(-n3cncn3)nn2)CC1 | 7.785%
29 | COCCN1CCc2c(c(COc3cccnc3)nn2C)C1.O=C(O)C(F)(F)F.O=C(O)C(F)(F)F | 96.91%
